# Compound activity deposited in PubChem by National Center for Advancing Translational Sciences (NCATS).
# aSyn yeast inh – rescues yeast growth from alpha-synuclein toxicity; hit rate 0.14% among 370,000; AID 652106; Potency, µM (series often up to 46.1 µM), without a hit: top-dose growth rescue (activation), actives largely listed as activators; Yeast expressing alpha-synuclein, growth rescue, BacTiter-Glo, 24 h; note: % of control where 0% means no effect; nearly all actives have a fitted effect of over 65% in size
#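 Readout is rescue of growth in alpha-synuclein-expressing yeast, so inhibitors of toxicity appear as activators. Growth after 24 hr at 30 deg C in galactose medium is quantified by luminescence.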
# FUS suppressor – rescues growth of FUS-expressing yeast | S. cerevisiae FUS-expressing, growth rescue, OD600, 24 h | Potency, µM (doses to about 76.6 µM), actives largely listed as activators | hit rate 0.24% among 390,000;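 note: plate controls were DMSO vehicle for no effect and reference control for full effect; nearly all actives have a fitted effect of over 55% in size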
#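 S. cerevisiae expressing FUS from galactose induction served as the toxicity model. Growth after 24hr at 30C, read as absorbance at 600 nm, indicates suppression of toxicity; compounds dosed at several concentrations.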
# TDP43 rescue – inhibitors of TDP-43 toxicity in yeast; hit rate 1.8% among 410,000; Potency, µM (titrated, usually from 46.1 µM), without a hit: at the highest dose growth rescue (activation), actives largely listed as activators; TDP-43 expressing yeast growth rescue, BacTiter-Glo, 24 h; note: % of control where 0% means no effect; nearly all actives have a fitted effect of over 50% in size
#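 In this qHTS, compounds that restore growth of yeast expressing TDP-43 appear as activators. Cells (OD600=0.02, galactose medium, raffinose-pregrown) are incubated with compound 24 hr at 30 deg C and growth is quantified by BacTiter-Glo.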
# Abeta yeast res – compounds reversing amyloid beta toxicity in yeast | Potency, µM (doses to about 46.1 µM), usual class: activators | hit rate 0.063% among 410,000 | yeast expressing A-beta42, growth rescue, OD600, 48 h; response scale: 0% DMSO, 100% iron-clioquinol control; note: nearly all actives have a fitted effect of over 55% in size
#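 Yeast growth medium received pinned compounds, then yeast cells expressing toxic A-beta were added; plates incubated at 30 C for 48 hr. Growth read as absorbance at 600 nm, normalized to DMSO and equimolar FeCl3 plus clioquinol controls.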
# Mito fusion act – blocks mitochondrial division or promotes mitochondrial fusion. S. cerevisiae fusion-defective mutant growth rescue, CellTiterGlo 48 h. Potency, µM (series often up to 46.1 µM), inactives show at the top dose growth rescue (activation), hits mostly activators. hit rate 0.23% among 320,000; note: % of control where 0% means no effect; nearly all actives have a fitted effect of over 45% in size
#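 Luminescent cell viability in 1536-well qHTS format served as the measure of rescued growth in ts fusion-mutant S. cerevisiae cultured on non-fermentable YPEG for 48 hours at 37C.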
# A-T KAP1 phos – candidate therapy for ataxia-telangiectasia | hit rate 0.19% among 320,000 | Potency, µM (series often up to 57.5 µM), for inactives: at the highest dose activation, most hits filed as activators | AID 485349 | F2112 A-T fibroblasts, KAP-1 phosphorylation AlphaLISA; neocarzinostatin DNA damage 30 min before lysis; note: % of control where 0% means no effect; nearly all actives have a fitted effect of over 45% in size
#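 hTERT-immortalized A-T patient fibroblasts (F2112), 500 cells/well in OPTI-MEM, 1% FBS, got compounds for 60 min, then NCS for 30 min at 37C. Lysates were then assayed for phospho-KAP-1 by AlphaLISA (anti-pKAP1 donor, anti-KAP1 acceptor beads), 6 hr at 25C.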
# * marks the source's active call; other numbers are inactive results; i = inactive; ? = inconclusive; · = not tested or not shown; ! = a repeat was not active; [ ] = dose if it differs, or a comment. Shown are actives, neighbours in structure and some others; about 2.4% of the full set was active somewhere. Calls come from the whole dose curve; as a rule, active = well fitted curve in the direction sought with a large enough effect; inconclusive = small, poorly fitted or top-dose-only effect, or another doubt; inactive = no such curve, though single readings can be large; an effect the other way counts as inactive or inconclusive. Potency is the fitted concentration of half-maximal effect.
SMILES,aSyn yeast inh,FUS suppressor,TDP43 rescue,Abeta yeast res,Mito fusion act,A-T KAP1 phos
CCOC(=O)N1CCN(/[N+]([O-])=N/Oc2ccc(C(F)(F)F)cc2[N+](=O)[O-])CC1,-14%,·,·,·,·,·
CCOc1ccccc1NC(=O)C(C)Sc1nc2c(c(=O)[nH]1)CCCC2 (stereo not drawn),·,i,27%,i,·,·
CCc1cc(-c2nc(N)ncc2-c2csc(C)n2)c(O)cc1OC,1%,i,11%,i,0%,-3%
O=C(NCc1ccco1)c1ccc(-c2ccc(F)c(F)c2)c2ccoc12,1%,i,20µM*,i,·,·
Nc1ccc(N2CCN(c3ncc(C(F)(F)F)cc3Cl)CC2)c(C(F)(F)F)c1,-57%,i,20µM*,i,·,·
C[C@H](CO)N1C[C@H](C)[C@@H](CN(C)Cc2ccc(-c3ccccc3)cc2)Oc2c(NS(=O)(=O)c3ccccc3)cccc2C1=O,17%,22µM*,11%,i,·,-5%
Cc1cc(C)n(-c2n[nH]c(=O)c3ccccc23)n1,-1%,i,10%,i,5%,18µM*
COc1ccc(C2=NN(C(=O)c3cccs3)C(c3ccc(OC)cc3)C2)cc1 (stereo not drawn),15%,·,9%,i,11µM*,8%
O=C(OC1CCCCC1)c1ccc(NC(=O)c2ccco2)cc1,-26%,i,35µM*,i[9.22 µM],24%,4%
CC(C)NC(=O)COC(=O)c1ccccc1OCC(=O)Nc1ccc(Br)cc1,1%,·,·,·,·,·
CC(C)Oc1cccc(C(=O)N/N=C/c2coc3ccccc3c2=O)c1,-3%,i,18%,i,0%,-3%
Cc1ccc2c(c1)C(=O)N1[C@H]3c4cc(Cl)ccc4OC[C@@H]3[C@H](c3ccccc3)[C@]1(C)C(=O)N2,-13%,i,-15%,i,·,-4%
CCCC(=O)N1c2ccccc2C(=C2SC(C(=O)OC)=C(C(=O)OC)S2)C(=S)C1(C)C,-3%,i,?,i,-1%,-5%
COc1ccc(OC)c(CNC(=O)NCc2noc3ccc(C)cc23)c1,·,i,1%,i,·,·
CCNC(=S)N1CCN(c2ccc([N+](=O)[O-])cc2)CC1,-3%,i,5%,i,-1%,-1%
CCOc1ccc(-c2cn(-c3ccc(OC)cc3)c(SC)n2)cc1,7%,i,13µM*,i,11%,3%
CCc1nn(CC(=O)NC(C)CC)c(=O)c2cc3c(OC)cccc3n12 (stereo not drawn),·,i,-8%,i,·,·
CCOc1ccc2nc(N(Cc3cccnc3)C(=O)c3ccc4c(c3)OCCO4)sc2c1,·,i,26%,i,·,·
N#C/C(=N\Nc1cccc(C(F)(F)F)c1)C(=O)c1ccsc1,-24%,i,10µM*,i,?,-7%
COc1ccc(Cl)cc1NC(=O)NCC1CCN(C(=O)OC(C)(C)C)CC1,-11%,32µM*,-12%,i,1%,48%
COC(=O)CN1C(=O)CSc2ccc(S(=O)(=O)Nc3ccc(F)c(Cl)c3)cc21,·,i,2%,i,·,·
N/C(=N\OC(=O)c1ccccc1Cl)c1ccncc1,7%,i,25µM*,i,29%,7%
COc1ccc(-c2csc(Nc3ncccc3C)n2)cc1,-41%,i,24%,i,-2%,14%
Cc1ccc(NC(=S)c2nc3ccccc3[nH]2)cc1,-22%,·,?,i,4%,-8%
O=[N+]([O-])c1nn(-c2ccc3c(c2)OCCO3)n(O)c1=NC1CCCCC1,14%,i,7.9µM*,i,13µM*,0%
SMILES,aSyn yeast inh,FUS suppressor,TDP43 rescue,Abeta yeast res,Mito fusion act,A-T KAP1 phos
CCOc1ccccc1C(=O)Nc1cc(Cl)ccc1O,-35%,i,2.8µM*,i,?,10%
O=C(NCCc1ccc(F)cc1)c1cc(=O)c2ccccc2o1,14%,i,22µM*,i,9%,1%
CS(=O)(=O)c1ccccc1C(=O)Nc1ccccc1Cc1ccccc1,-3%,i,0%,i,9%,-5%
CC(C)c1ccc(NC(=O)c2cc(S(=O)(=O)NCC3COc4ccccc4O3)ccc2F)cc1 (stereo not drawn),?,?,?,i,8%,-1%
COc1cc(C(=O)NCC2CCCO2)ccc1OCc1ccccc1 (stereo not drawn),0%,i,3%,i,3%,17%
O=[N+]([O-])c1cc(S(=O)(=O)Oc2ccccc2)ccc1Cl,-6%,·,11µM*,i,·,·
